Source: PubChem BioAssay AID1523 (The Scripps Research Institute Molecular Screening Center, 2009)
Some of the results follow. Unmarked numbers belong to inactive results. The source made the active and inactive calls. Rule as the data show it: active = activation above about 12%; inactive = the rest. Non-standard residues stand in square brackets, D forms with d. Residues, ends and D or L forms follow the SMILES beside them. ξ: configuration not given here. ξM = CSCCC(N)C(=O)O

molecular target: Sphingosine 1-phosphate receptor 4 (Homo sapiens) (UniProt O95977); test: S1P4 receptor agonists, retest, confirmation, cell-based, high throughput (AID 1523); conditions: S1P4 agonist cell-based reporter assay; at 4.98 µM; stronger effect = higher value;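 also: 0% = vehicle and 100% = full reference agonist response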
Sequence (O95977 whole entry, looked up): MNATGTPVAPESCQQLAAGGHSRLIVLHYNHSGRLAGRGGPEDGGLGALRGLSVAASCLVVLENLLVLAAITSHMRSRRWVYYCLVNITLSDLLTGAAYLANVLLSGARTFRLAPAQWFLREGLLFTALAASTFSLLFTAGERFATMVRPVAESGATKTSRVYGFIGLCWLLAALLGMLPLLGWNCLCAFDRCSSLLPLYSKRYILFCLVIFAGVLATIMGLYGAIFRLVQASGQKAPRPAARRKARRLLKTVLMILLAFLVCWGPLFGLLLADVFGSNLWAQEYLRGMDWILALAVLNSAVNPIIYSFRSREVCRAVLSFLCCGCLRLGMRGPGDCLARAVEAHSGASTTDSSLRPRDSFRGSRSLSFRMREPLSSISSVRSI

Q: `COc1ccccc1CNC(=O)CNC(=O)c1cn(-c2ccccc2OC)c(=O)c2ccccc12` was tested. Which activation did it give?
A: -1.82%

Q: For `CC1CCCC(NC(=O)COC(=O)[C@@H]2CC(O)CN2S(=O)(=O)c2ccc3c(c2)OCCO3)C1C` (some centres not stated), which activation is on record?
A: -1.06%

Q: For `N/C(=N\OC(=O)Cc1ccc([N+](=O)[O-])cc1)c1ccccn1`, which activation is on record?
A: -3.04%

Q: With `COc1ccc(C2CC(c3cccs3)=NN2c2ccc(F)cc2)cc1OC` (configuration not stated) as the molecule, how does the activation read?
A: 10.7%

Q: Which activation does the source give for `Cc1cc(C)nc(N(C#N)CC(=O)Nc2ccccc2)n1` here?
A: -0.69%

Q: For `Cc1noc(C)c1COC(=O)COc1ccc(-c2ccccc2)cc1`, which activation is on record?
A: -2.48%

Q: For `COc1ccc(C2CC(c3cccs3)=NN2c2ccccc2)cc1` (configuration not stated), which activation is on record?
A: 23.1% (active)

Q: For `O=C(COC(=O)c1cc([N+](=O)[O-])ccc1NCc1ccccc1)NC1CCCCC1`, which activation is on record?
A: -2.43%

Q: For `CSc1sc(C(=O)NNC(=O)c2ccc(Cl)cc2)c2c1C=CCC2`, which activation is on record?
A: -2.13%

Q: With `O=[N+]([O-])c1cccc(Nc2c3ccccc3nc3ccccc23)c1` as the molecule, how does the activation read?
A: 6.3%

Q: How did the activation turn out when `CC(Oc1ccc(Br)cc1Br)C(=O)NC1CCCC1` (configuration not stated) was run?
A: -1.69%

Q: For `CC(C)C(c1nnnn1C(C)(C)C)N1CCN(Cc2cccnc2)CC1` (configuration not stated), which activation is on record?
A: -2.62%

Q: `CCC(=O)/C(=C(/O)c1ccccc1)c1nc2ccccc2[nH]1` was tested. Which activation did it give?
A: -1.45%

Q: Which activation does the source give for `CNC(=O)c1[nH]cnc1C(=O)N[C@@H](CC(C)C)C(=O)OCc1ccccc1` here?
A: 48% (active)

Q: With `O=C(CSc1ccc(-c2ccc(F)cc2)nn1)Nc1ccc2c(c1)OCCO2` as the molecule, how does the activation read?
A: -1.49%

Q: Which activation does the source give for `O=C(CSc1nncn1-c1cccnc1)N1CCOCC1` here?
A: -1.73%

Q: `COc1ccc(-n2c(C)cc(C(=O)CN3C(=O)NC4(CCc5ccccc54)C3=O)c2C)cc1` (configuration not stated) was tested. Which activation did it give?
A: -1.26%

Q: Which activation does the source give for `O=C(COC(=O)Cc1ccc(F)cc1)Nc1cc(S(=O)(=O)N2CCOCC2)ccc1N1CCCC1` here?
A: -0.73%

Q: How did the activation turn out when `Cc1cc(NC(=O)c2cc(-c3cccs3)on2)nn1Cc1ccc(Cl)cc1` was run?
A: -0.63%

Q: For `O=C(CSc1nnc(Nc2ccccc2)s1)Nc1cccnc1Cl`, which activation is on record?
A: -0.71%

Q: Which activation does the source give for `COC(=O)CNC(=O)C(CCSC)NC(C)=O` (configuration not stated) (Ac-[ξM]-Gly-OMe) here?
A: -1.87%

Q: `Cc1cc(C)c(C#N)c(SCC(=O)NN2CC(=O)N(c3ccccc3F)CC2=O)n1` was tested. Which activation did it give?
A: -0.87%

Q: For `COC(=O)[C@@H]1CC[C@H](C)[C@@H](c2ccc(C)cc2)N1C(=O)c1ccc(/C=N/O[C@H](C)c2cn([C@@H]3COC[C@H]3O)nn2)cc1`, which activation is on record?
A: -1.25%

Q: With `C=CCn1c(SCn2nnc3ccccc3c2=O)nnc1-c1ccc(Cl)cc1` as the molecule, how does the activation read?
A: -1.29%

Q: `CCCCCNC(=O)c1cccnc1SCC(=O)Nc1ccccc1OC` was tested. Which activation did it give?
A: -2.09%

Q: `CCn1c(CNC(=O)c2ccc(OC)c(OC)c2)nnc1SCC(=O)Nc1ccccc1` was tested. Which activation did it give?
A: -2.38%

Q: With `CCOc1ccc(-c2nnc(-c3ccco3)o2)cc1` as the molecule, how does the activation read?
A: -1%

Q: With `CC(=O)Nc1ccc(SCC(=O)Nc2ccccc2Oc2ccccc2)cc1` as the molecule, how does the activation read?
A: -3.24%

Q: For `CC(=O)Nc1ccccc1NC(=O)c1cc(C)cc(C)c1`, which activation is on record?
A: -2.02%

Q: `Cc1ccc(NC(=O)Nc2ccccc2)c(Br)c1` was tested. Which activation did it give?
A: -1.05%

Q: For `CCC(C)NC(=O)C1c2ccccc2Oc2ccccc21` (configuration not stated), which activation is on record?
A: 0.12%

Q: For `COc1ccc(N2C(=O)C(Cc3ccccc3)NC2=S)cc1` (configuration not stated), which activation is on record?
A: -1.44%
